# Tests used:
# Assay in all cases: PBM binding z-score (relative to random genomic background probes); higher = stronger binding; sequences stand for … in GC…GCGATTGACAGCGTAGAATGAAGG
# [1] = system: FXR:RXRa (NR concentration 270 nM, RXRa partner concentration 90 nM)
# How it was run: (§1)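 Scanned fluorescence from custom Agilent 4×180K protein-binding microarrays was regression-normalized. Binding z-scores use random background probes as reference. Ligand-free nuclear receptor dimers were incubated on the arrays for 1 h and detected with antibodies against each partner (one per run).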
# [2] = system: LXRa:RXRa (NR concentration 270 nM, RXRa partner concentration 90 nM)
# How it was run: as §1
# [3] = system: LXRa homodimer (NR concentration 270 nM)
# How it was run: as §1
# [4] = system: LXRb:RXRa (NR concentration 270 nM, RXRa partner concentration 90 nM)
# How it was run: as §1
# [5] = system: LXRb homodimer (NR concentration 270 nM)
# How it was run: as §1
# [6] = system: PPARa:RXRa (NR concentration 270 nM, RXRa partner concentration 90 nM)
# How it was run: as §1
# [7] = system: PPARg:RXRa (NR concentration 180 nM, RXRa partner concentration 90 nM)
# How it was run: as §1
# [8] = system: PPARg:RXRa 270nM:90nM, anti-RXR (NR concentration 270 nM, RXRa partner concentration 90 nM)
# How it was run: as §1
# [9] = system: PPARg:RXRa 30nM:10nM, anti-RXR (NR concentration 30 nM, RXRa partner concentration 10 nM)
# How it was run: as §1
# [10] = system: PPARg:RXRa 90nM:30nM, anti-RXR (NR concentration 90 nM, RXRa partner concentration 30 nM)
# How it was run: as §1
# [11] = system: PPARg:RXRa DBDmut IVT, anti-RXR (DBD mutation: RXRa K156A/R161A, NR concentration 270 nM, RXRa partner concentration 90 nM)
# How it was run: as §1
# [12] = system: PPARg:RXRa IVT, anti-PPARg (NR concentration 270 nM, RXRa partner concentration 90 nM)
# How it was run: as §1
# [13] = system: PPARg DBDmut:RXRa IVT, anti-PPARg (DBD mutation: PPARg1 K132A/R137A, NR concentration 270 nM, RXRa partner concentration 90 nM)
# How it was run: as §1
# [14] = system: PPARg DBDmut IVT, anti-PPARg (DBD mutation: PPARg1 K132A/R137A, NR concentration 270 nM)
# How it was run: as §1
# [15] = system: PPARg homodimer (NR concentration 180 nM)
# How it was run: as §1
# [16] = system: PXR:RXRa (NR concentration 270 nM, RXRa partner concentration 90 nM)
# How it was run: as §1
# [17] = system: PXR homodimer (NR concentration 270 nM)
# How it was run: as §1
# [18] = system: RARa:RXR (NR concentration 270 nM, RXRa partner concentration 90 nM)
# How it was run: as §1
# [19] = system: RARa homodimer (NR concentration 270 nM)
# How it was run: as §1
# [20] = system: RARb:RXRa (NR concentration 270 nM, RXRa partner concentration 90 nM)
# How it was run: as §1
Sequence,PBM binding z-score [1],PBM binding z-score [2],PBM binding z-score [3],PBM binding z-score [4],PBM binding z-score [5],PBM binding z-score [6],PBM binding z-score [7],PBM binding z-score [8],PBM binding z-score [9],PBM binding z-score [10],PBM binding z-score [11],PBM binding z-score [12],PBM binding z-score [13],PBM binding z-score [14],PBM binding z-score [15],PBM binding z-score [16],PBM binding z-score [17],PBM binding z-score [18],PBM binding z-score [19],PBM binding z-score [20]
CCTCGCAGGACAGAAGGTCAGAGCTGTCCGCTTT,1.07,1.44,0.197,1.13,-0.678,1.86,-0.29,0.666,-0.929,0.0497,0.197,0.104,-2.21,-1.7,1.13,1.35,-0.203,1.84,-0.425,2.81
CCTCGGATGACAACAGGAGGTCAGAGCTGCCAGA,0.859,1.83,1.84,1.53,-0.0301,1.91,0.547,0.588,-0.476,0.0996,-0.191,-0.245,0.202,-0.797,1.63,1.72,0.385,2.22,1.58,2.02
TCATTTAGGTAATACAGGTGAAAGTCGGCATCTA,1.6,1.41,0.774,1.47,1.18,2.02,0.962,2.92,4.52,3.72,3.53,3.29,1.53,1.6,1.72,1.06,0.701,1.43,2.03,1.07
ATCTCTAGGTAAAGATAGTTCAGAGAATGCAAAT,0.206,3.56,0.259,0.69,0.411,0.663,0.843,0.494,0.309,0.609,1.37,1.42,0.582,1.54,0.983,0.864,0.342,0.707,0.924,0.573
GGAACGAGGGCAAAGTTGAAAGCATCTGTCGACG,2.18,1.34,-0.458,1.26,-0.325,4.91,8.72,8.04,7.29,8.83,4.35,5.08,-0.45,-0.356,0.811,2.03,0.337,2.95,-0.362,2.7
CATACAGGGTCAGCTAGGCCAGAGTTGGGACGGC,4.25,2.86,-0.145,2.06,0.341,4.17,3.24,2.97,0.45,1.6,1.33,2.34,0.63,0.195,0.968,1.85,-0.0328,2.78,0.28,4.17
CGAACTAGGGCATCCAGGACAGTGAATACATTGA,0.197,-0.226,-0.3,-0.431,-0.651,2.12,3.28,2.52,0.606,1.5,7.07,6.16,1.33,1.16,0.204,-0.0736,0.524,0.0025,-0.274,1.3
